We go through three compounds from PubChem BioAssay (EPA / NIEHS).

Each structure is given as a SMILES string. Results filed as inconclusive are left out. The source made the active and inactive calls. The calls were made as follows, unless noted: active = hit-call score of the fitted dose curve at least 0.9, where 1 is the maximum; inactive = score below 0.9.

For test [1], the target named is Hepatocyte nuclear factor 3-beta (Homo sapiens) (UniProt Q9Y261). Put plainly: ATG_FoxA2_CIS: Attagene CIS-FACTORIAL HepG2 Assay for human Forkhead box A2 (FOXA2) (AID 2282942). The settings on record: HepG2 cis-reporter transcription factor activity, 24 h; actives raise or lower the signal. The method in brief:
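Endogenous transcription factor activity was read in HepG2 cells carrying transiently transfected cis-promoter reporter units. After 24 h dosing, reporter mRNA was quantified by RT-PCR and capillary electrophoresis, and values fitted bidirectionally versus DMSO.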

Test [2] concerns the target Heat shock factor protein 1 (Homo sapiens) (UniProt Q00613). Put plainly: ATG_HSE_CIS: Attagene CIS-FACTORIAL HepG2 Assay for human Heat Shock Transcription Factor 1 (HSE) (AID 2282953). To be noted: HepG2 HSE cis-reporter, Attagene RNA transcription; actives raise or lower the signal. The method in brief: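 Using HepG2 with transfected cis-driven reporter constructs, compound effects on endogenous factor activity are scored as reporter mRNA change at 24 h. Detection: RT-PCR, HpaI digestion, capillary electrophoresis; bidirectional fitting to DMSO.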

Test [3] can be described thus: ATG_RORE_CIS: Attagene CIS-FACTORIAL HepG2 Assay for human RAR-related Orphan Receptor Element (RORE) (AID 2282959). The settings on record: HepG2 Attagene cis-factorial RORE reporter, mRNA; actives raise or lower the signal. The method, boiled down: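 Cells were HepG2 carrying transfected cis-regulated reporter constructs, dosed for 24 hours. Total RNA was reverse-transcribed and reporter cDNA amplified, fluorescently labeled and sized by capillary electrophoresis. Activity was fitted bidirectionally relative to DMSO.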

Test [4] in a line: ATG_Sox_CIS: Attagene CIS-FACTORIAL HepG2 Assay for human SRY-box transcription factor (SOX) (AID 2282960). The settings on record: HepG2 Attagene cis-factorial SOX reporter, mRNA; actives raise or lower the signal. The method, boiled down: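 Transient MRTU transfection of HepG2; 24 h compound incubation; TriZol RNA, oligo(dT) RT, PCR, 6-FAM primer extension, HpaI cut, CE. Bidirectional fit, DMSO = baseline.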

The target in test [5] is Transcription factor Sp1 (Homo sapiens) (UniProt P08047). The test can be described thus: ATG_Sp1_CIS: Attagene CIS-FACTORIAL HepG2 Assay for human Specificity Protein 1 (Sp1) (AID 2282961). The settings on record: HepG2 Sp1 cis-reporter transcription, actives raise or lower the signal. The method, boiled down: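 Endogenous Sp1 activity was gauged in human liver HepG2 cells bearing transfected reporter units under a cis-regulating promoter. After 24 h dosing, reporter mRNA was quantified by RT-PCR with capillary electrophoresis, and activity fitted bidirectionally versus DMSO.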
Chain of Transcription factor Sp1 (Homo sapiens) (P08047 whole entry, looked up): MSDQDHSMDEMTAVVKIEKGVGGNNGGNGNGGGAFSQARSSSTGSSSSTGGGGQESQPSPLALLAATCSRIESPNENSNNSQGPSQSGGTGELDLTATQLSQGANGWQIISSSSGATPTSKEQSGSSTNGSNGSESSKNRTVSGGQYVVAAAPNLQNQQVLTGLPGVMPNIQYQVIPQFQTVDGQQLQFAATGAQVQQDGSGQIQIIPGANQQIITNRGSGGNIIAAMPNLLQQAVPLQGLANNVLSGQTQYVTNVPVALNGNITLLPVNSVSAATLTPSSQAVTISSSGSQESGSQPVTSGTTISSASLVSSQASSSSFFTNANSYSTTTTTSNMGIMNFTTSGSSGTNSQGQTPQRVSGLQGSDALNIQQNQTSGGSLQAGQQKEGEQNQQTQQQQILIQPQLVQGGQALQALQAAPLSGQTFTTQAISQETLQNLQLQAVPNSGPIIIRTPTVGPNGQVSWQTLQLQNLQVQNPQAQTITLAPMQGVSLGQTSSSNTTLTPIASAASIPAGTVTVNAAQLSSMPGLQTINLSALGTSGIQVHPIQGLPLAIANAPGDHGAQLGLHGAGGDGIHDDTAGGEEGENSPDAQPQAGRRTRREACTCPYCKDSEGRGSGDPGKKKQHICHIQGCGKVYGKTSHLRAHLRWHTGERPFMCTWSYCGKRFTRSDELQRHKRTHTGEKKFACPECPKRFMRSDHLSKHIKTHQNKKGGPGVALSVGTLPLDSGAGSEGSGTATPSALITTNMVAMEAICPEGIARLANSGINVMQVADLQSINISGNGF

A short description of test [6]: ATG_SREBP_CIS: Attagene CIS-FACTORIAL HepG2 Assay for human Sterol Regulatory Element Binding (SREBP) (AID 2282962). To be noted: HepG2 Attagene cis-factorial SREBP reporter, mRNA; actives raise or lower the signal. The method, boiled down:
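HepG2 cells transiently transfected with multiplexed cis-promoter reporter units sensing endogenous transcription factors; reporter mRNA measured 24 h after dosing by RT-PCR, 6-FAM labeling, HpaI digestion and capillary electrophoresis. Bidirectional fit versus DMSO.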

Test [7] has as its target Signal transducer and activator of transcription 3 (Homo sapiens) (UniProt P40763). The test can be described thus: ATG_STAT3_CIS: Attagene CIS-FACTORIAL HepG2 Assay for human Signal Transducer and Activator of Transcription 3 (STAT3) (AID 2282963). The settings on record: HepG2, Attagene cis-factorial STAT3 reporter transcription; actives raise or lower the signal. The method in brief: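 HepG2 cells transiently transfected with multiple cis-element-driven reporter units report endogenous transcription factor activity. After 24 h compound exposure, reporter mRNA is measured by RT-PCR, 6-FAM labelling, HpaI digestion and capillary electrophoresis. Fitted bidirectionally versus DMSO.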

The nature of test [8]: ATG_TA_CIS: Attagene CIS-FACTORIAL HepG2 Assay for human TA Basal Promoter (AID 2282964). To be noted: HepG2 Attagene CIS-factorial TA basal promoter reporter; actives raise or lower the signal. The method in brief:
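Transient MRTU transfection of HepG2 preceded 24 h compound exposure. Reporter mRNA levels were then read by RT-PCR with capillary electrophoresis, and this background-control endpoint was fitted bidirectionally to DMSO.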

Test [9] in a line: ATG_TCF_b_cat_CIS: Attagene CIS-FACTORIAL HepG2 Assay for human T-Cell-Factor with beta-catenin (TCF/b-cat) (AID 2282965). The settings on record: HepG2 TCF/beta-catenin cis-reporter transcription, actives raise or lower the signal. The method, boiled down:
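HepG2 cells transiently transfected with cis-promoter-driven multiplexed reporter units; reporter mRNA measured 24 h after dosing by RT-PCR, FAM labelling, HpaI digestion and capillary electrophoresis. Bidirectional fitting relative to DMSO baseline.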

The nature of test [10]: ATG_TAL_CIS: Attagene CIS-FACTORIAL HepG2 Assay for human TAL Basal Promoter (AID 2282966).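 Also: background control endpoint measuring basal TAL promoter reporter mRNA not a specific factor.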 The settings on record: HepG2 Attagene cis-factorial TAL promoter reporter; actives raise or lower the signal. The method, boiled down:
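In this cell-based multiplex, HepG2 liver cells bearing cis-promoter reporter constructs are dosed for 24 hours. Total RNA is reverse-transcribed and amplified, labelled fragments are sized by capillary electrophoresis, and signal changes are fitted bidirectionally versus DMSO.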

A short description of test [11]: ATG_VDRE_CIS: Attagene CIS-FACTORIAL HepG2 Assay for human Vitamin D Receptor Element (VDRE) (AID 2282968). To be noted: HepG2 VDRE cis-reporter transcription, actives raise or lower the signal. The method, boiled down: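 Transiently transfected HepG2 cells carrying cis-regulated reporter transcription units were exposed for 24 h. Reporter mRNA was measured by RT-PCR with fluorescent labelling and capillary electrophoresis, and fitted in both directions against DMSO.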

The target in test [12] is Transcriptional activator Myb (Homo sapiens) (UniProt P10242). The test can be described thus: ATG_Myb_CIS: Attagene CIS-FACTORIAL HepG2 Assay for human Myeloblastosis (Myb) Proto-Oncogene Transcription Factor (AID 2282986). To be noted: HepG2 Attagene CIS-FACTORIAL Myb reporter transcription; actives raise or lower the signal. The method, boiled down: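 Steps: transfect HepG2 with cis-regulated reporter units; dose with chemical for 24 h; isolate RNA, reverse-transcribe, PCR-amplify and FAM-label reporter sequences; digest with HpaI; resolve by capillary electrophoresis. Activity fitted in both directions relative to DMSO.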
Chain of Transcriptional activator Myb (Homo sapiens) (P10242 whole entry, looked up): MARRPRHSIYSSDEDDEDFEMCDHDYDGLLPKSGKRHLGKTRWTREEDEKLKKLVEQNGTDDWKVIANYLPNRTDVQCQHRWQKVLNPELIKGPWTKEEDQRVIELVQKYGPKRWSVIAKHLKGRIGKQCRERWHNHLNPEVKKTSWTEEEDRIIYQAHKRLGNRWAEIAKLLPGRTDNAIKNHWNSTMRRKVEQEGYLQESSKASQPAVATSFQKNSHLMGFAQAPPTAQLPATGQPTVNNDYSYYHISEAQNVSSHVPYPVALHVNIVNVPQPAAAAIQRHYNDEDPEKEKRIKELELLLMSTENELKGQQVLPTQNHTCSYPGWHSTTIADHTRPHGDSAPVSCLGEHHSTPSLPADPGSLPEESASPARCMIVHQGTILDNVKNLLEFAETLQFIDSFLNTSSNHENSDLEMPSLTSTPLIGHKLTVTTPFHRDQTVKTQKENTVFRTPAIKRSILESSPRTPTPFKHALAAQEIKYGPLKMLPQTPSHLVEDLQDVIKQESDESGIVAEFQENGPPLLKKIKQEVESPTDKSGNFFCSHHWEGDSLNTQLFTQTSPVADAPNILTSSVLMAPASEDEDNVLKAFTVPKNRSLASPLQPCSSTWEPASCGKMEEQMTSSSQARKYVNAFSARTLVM

Test [13] addresses Nuclear respiratory factor 1 (Homo sapiens) (UniProt Q16656). The test can be described thus: ATG_NRF1_CIS: Attagene CIS-FACTORIAL HepG2 Assay for human Nuclear Respiratory Factor 1 (NRF1) Orphan Gene (AID 2282987). To be noted: HepG2 NRF1 cis-element reporter, Attagene multiplex; actives raise or lower the signal. The method in brief:
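Fluorescence intensity of labelled reporter cDNA fragments, resolved by capillary electrophoresis, served as readout for NRF1 cis-element activity. Transiently transfected HepG2 cells were dosed for 24 hours; activity in either direction was fitted against DMSO negative control.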

A short description of test [14]: ATG_NFI_CIS: Attagene CIS-FACTORIAL HepG2 Assay for human Nuclear Factor I (NFI) (AID 2282989). The settings on record: HepG2 cis-regulatory reporter, NFI response element transcription; actives raise or lower the signal. The method, boiled down:
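Reporter transcription driven by endogenous transcription factors in HepG2 cells; 24 h treatment. Quantitation by labelled RT-PCR fragments on capillary electrophoresis, gain- or loss-of-signal relative to DMSO.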

In test [15] the target is Myc proto-oncogene protein (Homo sapiens) (UniProt P01106). Put plainly: ATG_Myc_CIS: Attagene CIS-FACTORIAL HepG2 Assay for human Myelocytomatosis (Myc) Proto-Oncogene Transcription Factor (AID 2282990). The settings on record: HepG2, Attagene cis-reporter transcription factor activity; actives raise or lower the signal. The method in brief:
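Transiently transfected HepG2 cells bearing cis-promoter reporter units for endogenous transcription factors; 24 h exposure. Reporter mRNA measured by RT-PCR, 6-FAM primer extension, HpaI cut and capillary electrophoresis; bidirectional fit relative to DMSO.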

Test [16] is described as follows: ATG_NRF2_ARE_CIS: Attagene CIS-FACTORIAL HepG2 Assay for human Nuclear Factor Erythroid 2 Related Factor 2 (NFR2) response to Antioxidant Response Elements (ARE) (AID 2282992).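 As to AC50: reporter mRNA level measured by RT-PCR and capillary electrophoresis fluorescence.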 To be noted: HepG2 Attagene ARE/NRF2 reporter, transcription factor activity; actives raise or lower the signal. The method, boiled down: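 HepG2 cells transiently transfected with multiplexed cis-element reporter constructs, 24 h after chemical dosing; reporter mRNA quantified by RT-PCR, fluorescent primer extension, HpaI digestion and capillary electrophoresis. Bidirectional fit relative to DMSO.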

Test [17] can be described thus: ATG_Oct_MLP_CIS: Attagene CIS-FACTORIAL HepG2 Assay for human Octamer-Binding Transcription Factor (Oct) (AID 2282993). The settings on record: HepG2 Attagene cis-factorial Oct reporter, mRNA; actives raise or lower the signal. The method in brief: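 Transfected HepG2 cells, 24 h treatment. Reporter mRNA quantified by RT-PCR–capillary electrophoresis; bidirectional fitting against DMSO.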

For test [18], the target named is Cellular tumor antigen p53 (Homo sapiens) (UniProt P04637). Put plainly: ATG_p53_CIS: Attagene CIS-FACTORIAL HepG2 Assay for human p53 Transcription Factor (AID 2282994). The settings on record: HepG2 p53 cis-element reporter, Attagene mRNA; actives raise or lower the signal. The method in brief:
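HepG2 cells transiently transfected with cis-regulated multiple reporter transcription units, dosed 24 h. Reporter mRNA measured by RT-PCR, 6-FAM primer extension, HpaI digestion and capillary electrophoresis; bidirectional fit relative to DMSO.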

In test [19] the target is Nuclear receptor subfamily 1 group I member 2 (Homo sapiens) (UniProt O75469). Put plainly: ATG_PXR_TRANS: Attagene TRANS-FACTORIAL HepG2 Assay for human Pregnane X Receptor (PXR) (AID 2283008; active = hit-call score of the fitted dose curve at least 0.9, where 1 is the maximum). The method, boiled down:
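HepG2 cells transiently transfected with GAL4-UAS reporter units and PXR-Gal4 chimera, exposed 24 h. Reporter mRNA quantified by RT-PCR, fluorescent labelling, HpaI digestion and capillary electrophoresis; gain of signal vs DMSO.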

A short description of test [20]: ATG_XTT_Cytotoxicity: Cytotoxicity Assessment in the Attagene TRANS-FACTORIAL HepG2 Assay (AID 2283584; active = hit-call score of the fitted dose curve at least 0.9, where 1 is the maximum). The method, boiled down:
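XTT readout of cell number in transfected HepG2 cells, 24 h post-dosing; DMSO serves as negative control and baseline, with activity taken as loss of viability signal.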

Chain of Nuclear receptor subfamily 1 group I member 2 (Homo sapiens) (O75469 whole entry, looked up, the tested form may be a part): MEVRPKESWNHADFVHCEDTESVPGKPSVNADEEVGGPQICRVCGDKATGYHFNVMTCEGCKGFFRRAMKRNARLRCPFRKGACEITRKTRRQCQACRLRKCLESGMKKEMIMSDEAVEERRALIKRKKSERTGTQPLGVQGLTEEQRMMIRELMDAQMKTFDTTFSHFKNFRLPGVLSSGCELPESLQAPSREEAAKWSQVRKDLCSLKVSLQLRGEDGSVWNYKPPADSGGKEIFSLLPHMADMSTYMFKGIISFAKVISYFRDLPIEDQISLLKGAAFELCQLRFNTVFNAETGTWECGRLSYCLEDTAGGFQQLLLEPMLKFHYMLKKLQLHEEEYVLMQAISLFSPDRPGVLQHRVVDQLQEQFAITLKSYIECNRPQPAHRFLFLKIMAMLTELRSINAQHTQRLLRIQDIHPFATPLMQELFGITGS
Chain of Heat shock factor protein 1 (Homo sapiens) (Q00613 whole entry, looked up): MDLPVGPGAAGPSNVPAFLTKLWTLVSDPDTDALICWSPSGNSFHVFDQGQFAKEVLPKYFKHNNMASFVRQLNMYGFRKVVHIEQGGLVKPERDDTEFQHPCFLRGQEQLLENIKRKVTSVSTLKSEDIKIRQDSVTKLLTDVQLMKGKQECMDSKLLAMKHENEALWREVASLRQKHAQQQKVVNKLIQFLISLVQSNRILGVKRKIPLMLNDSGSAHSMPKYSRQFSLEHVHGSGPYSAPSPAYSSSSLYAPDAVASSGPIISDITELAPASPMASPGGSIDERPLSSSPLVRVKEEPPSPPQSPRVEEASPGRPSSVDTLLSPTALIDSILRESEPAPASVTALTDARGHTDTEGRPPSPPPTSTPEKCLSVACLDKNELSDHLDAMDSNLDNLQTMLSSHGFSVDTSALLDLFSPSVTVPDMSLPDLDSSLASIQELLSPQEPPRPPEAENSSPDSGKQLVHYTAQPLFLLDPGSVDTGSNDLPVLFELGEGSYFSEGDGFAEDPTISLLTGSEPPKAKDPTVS
Chain of Signal transducer and activator of transcription 3 (Homo sapiens) (P40763 whole entry, looked up): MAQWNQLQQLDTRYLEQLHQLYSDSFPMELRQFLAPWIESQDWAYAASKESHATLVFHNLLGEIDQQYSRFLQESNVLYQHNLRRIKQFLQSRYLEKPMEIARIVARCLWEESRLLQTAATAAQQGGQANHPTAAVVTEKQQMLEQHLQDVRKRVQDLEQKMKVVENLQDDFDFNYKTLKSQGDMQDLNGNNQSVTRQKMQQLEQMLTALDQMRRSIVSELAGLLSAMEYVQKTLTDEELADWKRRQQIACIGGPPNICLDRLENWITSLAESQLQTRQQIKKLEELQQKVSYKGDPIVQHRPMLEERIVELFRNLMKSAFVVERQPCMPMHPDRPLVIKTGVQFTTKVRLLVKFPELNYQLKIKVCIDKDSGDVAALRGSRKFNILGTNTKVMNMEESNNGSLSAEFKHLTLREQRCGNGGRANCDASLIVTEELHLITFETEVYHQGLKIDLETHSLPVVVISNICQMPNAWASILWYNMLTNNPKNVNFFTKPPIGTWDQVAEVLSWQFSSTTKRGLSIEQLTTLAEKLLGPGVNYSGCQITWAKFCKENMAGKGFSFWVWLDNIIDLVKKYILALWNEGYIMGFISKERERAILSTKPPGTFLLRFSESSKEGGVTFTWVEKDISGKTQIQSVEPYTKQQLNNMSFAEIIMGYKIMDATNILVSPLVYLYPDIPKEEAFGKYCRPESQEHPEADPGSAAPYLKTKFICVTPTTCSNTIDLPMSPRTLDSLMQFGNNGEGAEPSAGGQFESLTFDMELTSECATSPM
Chain of Cellular tumor antigen p53 (Homo sapiens) (P04637 whole entry, looked up): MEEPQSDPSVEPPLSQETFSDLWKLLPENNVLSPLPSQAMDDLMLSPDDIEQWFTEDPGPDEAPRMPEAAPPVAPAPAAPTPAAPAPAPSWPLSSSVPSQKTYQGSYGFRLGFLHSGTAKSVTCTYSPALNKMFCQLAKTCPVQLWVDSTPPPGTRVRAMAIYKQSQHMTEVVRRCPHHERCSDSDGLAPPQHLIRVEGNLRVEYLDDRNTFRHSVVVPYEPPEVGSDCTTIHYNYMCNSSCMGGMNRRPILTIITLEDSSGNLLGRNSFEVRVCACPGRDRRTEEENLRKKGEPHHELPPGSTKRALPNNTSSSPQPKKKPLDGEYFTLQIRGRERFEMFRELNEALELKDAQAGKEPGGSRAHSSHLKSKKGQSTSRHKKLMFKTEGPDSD
Chain of Myc proto-oncogene protein (Homo sapiens) (P01106 whole entry, looked up): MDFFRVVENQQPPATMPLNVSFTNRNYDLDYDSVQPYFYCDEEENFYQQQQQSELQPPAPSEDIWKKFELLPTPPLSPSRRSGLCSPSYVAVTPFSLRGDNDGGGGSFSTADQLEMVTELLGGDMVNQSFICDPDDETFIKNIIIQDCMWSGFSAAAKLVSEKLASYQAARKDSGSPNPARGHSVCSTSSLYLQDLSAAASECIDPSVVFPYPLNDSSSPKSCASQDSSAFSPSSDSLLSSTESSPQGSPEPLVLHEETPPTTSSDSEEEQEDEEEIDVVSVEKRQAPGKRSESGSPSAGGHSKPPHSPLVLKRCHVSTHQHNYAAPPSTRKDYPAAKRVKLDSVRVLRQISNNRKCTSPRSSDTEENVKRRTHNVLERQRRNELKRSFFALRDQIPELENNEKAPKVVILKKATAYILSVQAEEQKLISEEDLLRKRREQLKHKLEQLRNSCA
Chain of Nuclear respiratory factor 1 (Homo sapiens) (Q16656 whole entry, looked up, the tested form may be a part): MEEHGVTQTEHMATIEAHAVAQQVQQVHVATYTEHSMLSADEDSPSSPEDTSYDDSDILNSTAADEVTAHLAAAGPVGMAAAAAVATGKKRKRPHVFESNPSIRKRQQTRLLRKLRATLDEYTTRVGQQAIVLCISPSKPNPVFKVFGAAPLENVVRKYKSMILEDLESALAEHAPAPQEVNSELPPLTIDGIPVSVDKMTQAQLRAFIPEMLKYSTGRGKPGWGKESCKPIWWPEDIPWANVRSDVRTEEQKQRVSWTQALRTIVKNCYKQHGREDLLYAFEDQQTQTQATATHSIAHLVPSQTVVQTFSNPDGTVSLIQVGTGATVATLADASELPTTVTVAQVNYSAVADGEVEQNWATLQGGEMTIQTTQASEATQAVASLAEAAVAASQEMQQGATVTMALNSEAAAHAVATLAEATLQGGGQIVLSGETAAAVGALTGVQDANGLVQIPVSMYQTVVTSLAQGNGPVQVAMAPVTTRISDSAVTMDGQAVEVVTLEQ
Chain of Hepatocyte nuclear factor 3-beta (Homo sapiens) (Q9Y261 whole entry, looked up): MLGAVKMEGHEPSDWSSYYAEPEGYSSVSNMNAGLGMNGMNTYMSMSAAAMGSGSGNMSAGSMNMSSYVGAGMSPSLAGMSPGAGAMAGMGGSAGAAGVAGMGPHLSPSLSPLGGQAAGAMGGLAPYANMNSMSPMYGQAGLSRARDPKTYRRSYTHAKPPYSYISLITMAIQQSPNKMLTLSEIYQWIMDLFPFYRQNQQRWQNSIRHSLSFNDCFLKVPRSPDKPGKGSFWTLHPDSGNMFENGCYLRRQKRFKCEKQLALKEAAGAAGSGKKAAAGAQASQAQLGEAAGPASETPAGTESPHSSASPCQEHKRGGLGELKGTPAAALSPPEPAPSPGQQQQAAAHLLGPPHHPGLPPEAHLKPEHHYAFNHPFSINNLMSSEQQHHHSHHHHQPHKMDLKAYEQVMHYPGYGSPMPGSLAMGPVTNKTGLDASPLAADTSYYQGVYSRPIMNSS

For `CCCCCCCCCCC1CO1` (stereo not drawn), the result in test [1], in [2], in test [3], in test [4], in test [7] and in [9] was inactive. Further, the compound was classed as inactive in test [10], in test [11], in test [12], in test [13], in test [14] and in test [15]. Moreover, the compound was called inactive in test [17], in test [18], in [19] and in test [20]. Moreover, the AC50 – broadly, the concentration giving half of the maximal activity seen – was 154 µM (active) in test [5], 100 µM (active) in test [6], 153 µM (active) in test [8] and 128 µM (active) in [16].

For `Nc1ccc(S(=O)(=O)Nc2cnc3ccccc3n2)cc1`, the compound was classed as inactive in test [1], in test [2], in test [3], in test [4], in test [5] and in [6]. For the same compound, the result in test [7], in test [8], in test [9], in test [10], in [11] and in test [12] was inactive. For the same compound, the compound was called inactive in [13], in [14], in [15], in [16], in [17] and in [18]. The result in [19] and in test [20] was inactive.

Turning to `CN(C)CCC(c1ccc(Cl)cc1)c1ccccn1` (stereo not drawn), the compound was called inactive in test [2], in [3], in test [4], in test [5], in test [6] and in [7]. In addition, the compound was classed as inactive in test [8], in test [9], in test [10], in test [12], in test [13] and in [14]. In addition, the result in [15], in test [16], in [17], in test [18], in test [19] and in test [20] was inactive.
